Calls of active or inactive are those of the source.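 How the source made its calls, unless noted: active means normalized viability below 100% at a tested concentration; inactive means the rest.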
What was measured:
[1] = drug combination growth inhibition, ovarian cancer – cell-based, oncology-focused library, rucaparib conditional, profiling panel (AID 1508598); conditions: patient-derived ovarian cancer cells, CellTiter-Glo viability, 144 h, hits give low values
[2] = biological target: NAD(+) hydrolase SARM1 (Homo sapiens) (UniProt Q6SZW1); experiment: blocking NAD cleavage by SARM1 SAM-TIR – cell lysate, NAD-Glo luminescence (AID 1508614;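 active means compound whose remaining NAD level is above about 45 nM, limit read from the data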;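 further: higher remaining NAD means stronger inhibition of SARM1 NADase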); conditions: SAM-TIR HEK293T lysate NADase, at 1 µM, hits give high values
Chain of NAD(+) hydrolase SARM1 (Homo sapiens) (Q6SZW1 whole entry, looked up): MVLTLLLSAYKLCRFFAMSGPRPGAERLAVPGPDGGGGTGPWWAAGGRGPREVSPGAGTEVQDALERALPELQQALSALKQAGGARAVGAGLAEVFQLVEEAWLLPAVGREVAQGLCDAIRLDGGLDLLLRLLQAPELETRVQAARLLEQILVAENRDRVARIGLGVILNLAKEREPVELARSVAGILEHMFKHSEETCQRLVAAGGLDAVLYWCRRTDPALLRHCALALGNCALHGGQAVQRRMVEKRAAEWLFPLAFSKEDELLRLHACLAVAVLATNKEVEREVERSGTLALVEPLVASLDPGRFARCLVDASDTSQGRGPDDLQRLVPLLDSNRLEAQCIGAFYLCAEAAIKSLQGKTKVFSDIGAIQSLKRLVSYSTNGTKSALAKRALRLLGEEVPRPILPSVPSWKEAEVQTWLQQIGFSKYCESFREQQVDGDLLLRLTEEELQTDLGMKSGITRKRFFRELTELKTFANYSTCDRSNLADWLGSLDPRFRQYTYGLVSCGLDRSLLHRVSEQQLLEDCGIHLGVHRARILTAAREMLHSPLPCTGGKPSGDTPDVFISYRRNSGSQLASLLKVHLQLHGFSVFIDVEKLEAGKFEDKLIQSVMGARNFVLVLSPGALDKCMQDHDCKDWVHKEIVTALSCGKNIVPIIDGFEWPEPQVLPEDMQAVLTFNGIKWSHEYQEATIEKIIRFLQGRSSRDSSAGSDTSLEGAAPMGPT

[3] = at 0.000305 µM, OCI-C5x cells, with rucaparib 10 µM, 100% = cells with rucaparib alone
[4] = at 0.000305 µM, OCI-C5x cells, without rucaparib
[5] = at 0.000305 µM, OCI-P5x cells, with rucaparib 20 µM, 100% = cells with rucaparib alone
[6] = at 0.000305 µM, OCI-P5x cells, without rucaparib
[7] = at 0.00122 µM, OCI-C5x cells, with rucaparib 10 µM, 100% = cells with rucaparib alone
[8] = at 0.00122 µM, OCI-C5x cells, without rucaparib
[9] = at 0.00122 µM, OCI-P5x cells, with rucaparib 20 µM, 100% = cells with rucaparib alone
[10] = at 0.00122 µM, OCI-P5x cells, without rucaparib
[11] = at 0.00488 µM, OCI-C5x cells, with rucaparib 10 µM, 100% = cells with rucaparib alone
[12] = at 0.00488 µM, OCI-C5x cells, without rucaparib
[13] = at 0.00488 µM, OCI-P5x cells, with rucaparib 20 µM, 100% = cells with rucaparib alone
[14] = at 0.00488 µM, OCI-P5x cells, without rucaparib
[15] = at 0.0195 µM, OCI-C5x cells, with rucaparib 10 µM, 100% = cells with rucaparib alone
[16] = at 0.0195 µM, OCI-C5x cells, without rucaparib
[17] = at 0.0195 µM, OCI-P5x cells, with rucaparib 20 µM, 100% = cells with rucaparib alone
[18] = at 0.0195 µM, OCI-P5x cells, without rucaparib
[19] = at 0.0781 µM, OCI-C5x cells, with rucaparib 10 µM, 100% = cells with rucaparib alone
[20] = at 0.0781 µM, OCI-C5x cells, without rucaparib
[21] = at 0.0781 µM, OCI-P5x cells, with rucaparib 20 µM, 100% = cells with rucaparib alone
[22] = at 0.0781 µM, OCI-P5x cells, without rucaparib
[23] = at 0.313 µM, OCI-C5x cells, with rucaparib 10 µM, 100% = cells with rucaparib alone
[24] = at 0.313 µM, OCI-C5x cells, without rucaparib
[25] = at 0.313 µM, OCI-P5x cells, with rucaparib 20 µM, 100% = cells with rucaparib alone
[26] = at 0.313 µM, OCI-P5x cells, without rucaparib
[27] = at 1.25 µM, OCI-C5x cells, with rucaparib 10 µM, 100% = cells with rucaparib alone
[28] = at 1.25 µM, OCI-C5x cells, without rucaparib
[29] = at 1.25 µM, OCI-P5x cells, with rucaparib 20 µM, 100% = cells with rucaparib alone
[30] = at 1.25 µM, OCI-P5x cells, without rucaparib
[31] = at 5 µM, OCI-C5x cells, with rucaparib 10 µM, 100% = cells with rucaparib alone
[32] = at 5 µM, OCI-C5x cells, without rucaparib
[33] = at 5 µM, OCI-P5x cells, with rucaparib 20 µM, 100% = cells with rucaparib alone
[34] = at 5 µM, OCI-P5x cells, without rucaparib

C=CCNC1=C2C[C@@H](C)C[C@H](OC)[C@H](O)[C@@H](C)/C=C(\C)[C@H](OC(N)=O)[C@@H](OC)/C=C\C=C(\C)C(=O)NC(=CC1=O)C2=O
active: viability [1, 21] 41.9% | viability [1, 22] 35.9% | viability [1, 24] 56.1% | viability [1, 25] 12.5% | viability [1, 26] 8.71% | viability [1, 27] 28.6% | viability [1, 28] 27.2% | viability [1, 29] 5.52% | viability [1, 30] 5.3% | viability [1, 31] 8.53% | viability [1, 32] 8.44% | viability [1, 33] 2.79% | viability [1, 34] 1.94%
inactive: viability [1, 3] 110% | viability [1, 4] 101% | viability [1, 5] 119% | viability [1, 6] 124% | viability [1, 7] 113% | viability [1, 8] 108% | viability [1, 9] 126% | viability [1, 10] 121% | viability [1, 11] 110% | viability [1, 12] 117% | viability [1, 13] 122% | viability [1, 14] 126% | viability [1, 15] 120% | viability [1, 16] 116% | viability [1, 17] 119% | viability [1, 18] 115% | viability [1, 19] 133% | viability [1, 20] 112% | viability [1, 23] 104%

COc1cc(=C2C=c3ccccc3=N2)[nH]/c1=C\c1[nH]c(C)cc1C
active: viability [1, 5] 81.8% | viability [1, 6] 30.2% | viability [1, 9] 69.4% | viability [1, 10] 19.5% | viability [1, 14] 97.2% | viability [1, 17] 98.9% | viability [1, 18] 97.5% | viability [1, 20] 79.1% | viability [1, 21] 29.2% | viability [1, 22] 77.3% | viability [1, 24] 93.7% | viability [1, 25] 13.2% | viability [1, 26] 18.4% | viability [1, 27] 89.4% | viability [1, 28] 91.7% | viability [1, 29] 10.1% | viability [1, 30] 22% | viability [1, 31] 37.7% | viability [1, 32] 21.3% | viability [1, 33] 1.33% | viability [1, 34] 3.6%
inactive: viability [1, 3] 118% | viability [1, 4] 122% | viability [1, 7] 127% | viability [1, 8] 124% | viability [1, 11] 132% | viability [1, 12] 114% | viability [1, 13] 105% | viability [1, 15] 115% | viability [1, 16] 115% | viability [1, 19] 110% | viability [1, 23] 131%

COc1cc2c(cc1O)CC[C@@H]1[C@H]2CC[C@]2(C)[C@H](O)CC[C@@H]12
active: viability [1, 6] 96.3% | viability [1, 9] 99.4% | viability [1, 17] 95.3% | viability [1, 28] 96.8% | viability [1, 30] 66.5% | viability [1, 33] 98.9% | viability [1, 34] 97.5%
inactive: viability [1, 3] 113% | viability [1, 4] 107% | viability [1, 5] 106% | viability [1, 7] 116% | viability [1, 8] 111% | viability [1, 10] 104% | viability [1, 11] 119% | viability [1, 12] 118% | viability [1, 13] 109% | viability [1, 14] 108% | viability [1, 15] 103% | viability [1, 16] 105% | viability [1, 18] 105% | viability [1, 19] 105% | viability [1, 20] 105% | viability [1, 21] 102% | viability [1, 22] 104% | viability [1, 23] 124% | viability [1, 24] 107% | viability [1, 25] 106% | viability [1, 26] 105% | viability [1, 27] 107% | viability [1, 29] 104% | viability [1, 31] 124% | viability [1, 32] 101%

C[C@H]1C[C@H]2[C@@H]3CCC4=CC(=O)C=C[C@]4(C)[C@@H]3C(=O)C[C@]2(C)[C@]1(O)C(=O)CO
inactive: viability [1, 3] 114% | viability [1, 4] 123% | viability [1, 6] 119% | viability [1, 7] 118% | viability [1, 8] 124% | viability [1, 9] 105% | viability [1, 10] 116% | viability [1, 11] 110% | viability [1, 12] 119% | viability [1, 14] 119% | viability [1, 15] 113% | viability [1, 16] 122% | viability [1, 17] 103% | viability [1, 18] 122% | viability [1, 19] 109% | viability [1, 20] 122% | viability [1, 21] 102% | viability [1, 22] 125% | viability [1, 23] 111% | viability [1, 24] 125% | viability [1, 25] 100% | viability [1, 26] 126% | viability [1, 27] 125% | viability [1, 28] 129% | viability [1, 29] 108% | viability [1, 30] 130% | viability [1, 31] 119% | viability [1, 32] 148% | viability [1, 33] 112% | viability [1, 34] 125%
active: viability [1, 5] 96.8% | viability [1, 13] 96.6%

CC(=O)c1ccc2c(c1)N(CCCN1CCN(CCO)CC1)c1ccccc1S2
inactive: remaining NAD [2] 10 nM

Cc1cc(NC(=O)c2cccc(NC(=O)/C=C/CN(C)C)c2)ccc1Nc1nccc(-c2cccnc2)n1
inactive: viability [1, 3] 118% | viability [1, 4] 133% | viability [1, 5] 111% | viability [1, 6] 110% | viability [1, 7] 116% | viability [1, 8] 132% | viability [1, 9] 108% | viability [1, 10] 113% | viability [1, 11] 140% | viability [1, 12] 160% | viability [1, 13] 108% | viability [1, 14] 107% | viability [1, 15] 146% | viability [1, 16] 172% | viability [1, 17] 104% | viability [1, 18] 106% | viability [1, 19] 180% | viability [1, 20] 183% | viability [1, 21] 111% | viability [1, 22] 109% | viability [1, 23] 172% | viability [1, 24] 199% | viability [1, 25] 116% | viability [1, 26] 112% | viability [1, 27] 163% | viability [1, 28] 186% | viability [1, 29] 103% | viability [1, 30] 116% | viability [1, 31] 159% | viability [1, 32] 194%
